Source: PubChem BioAssay
This is a sample that favours compounds with a hit; in the whole collection about 4.3% have one here.
esBAF inh – SWI/SNF esBAF complex inhibition; hit rate 2% among 350,000; mouse ES cells, Bmi1-luciferase knock-in reporter, 24 h; 100% = twice the neutral-well signal; reporter increase, % at 12.5 µM; in the data active = activation above about 40%; inconclusive = no clear call, values can overlap the other calls;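 also: 0% = median of the plate's neutral control wells and 100% = double that signal; a rise in the Bmi1 reporter signal indicates esBAF inhibition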
HSF1 inh – HSF1 inhibition | AID 2098 | NIH3T3-HGL HSE-luciferase, MG132-induced, luminescence 8 h; hits give low values | hit rate 0.77% among 300,000 | activity change, negative = inhibition, % at 7.5 µM (by protocol);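 active = more than half of replicate wells show activity change below -50%, luminescence cut by over half; inconclusive = some wells, but at most half, below -50%; inactive = no replicate well below -50%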;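 also: luciferase reports HSF-1 transcriptional activity via heat shock element; 0% = median of DMSO wells and -100% = zero luminescence signal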
SMARCA2 act – increases SMARCA2 function in MMTV reporter cells. activation, % at 9.1 µM. MG213 cells, MMTV-luciferase reporter, dexamethasone, overnight. hit rate 1% among 370,000; in the data active = activation above about 7.8%;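 also: 0% = vehicle wells and 100% = reference activator wells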
Wnt act – Wnt/beta-catenin pathway activation; Wnt/beta-catenin reporter cell assay, activator, plate reader; activation, % at 9.35 µM; hit rate 1.2% among 300,000; in the data active = activation above about 30%, passing the limit was not always enough; inconclusive = no clear call, values can overlap the other calls;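 also: 0% = neutral control wells and 100% = positive control wells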
MITF act – activators of MITF-driven TRPM1 promoter activity in SK-MEL-5 cells | AID 588334 | hit rate 0.75% among 300,000 | activation, % at 12.5 µM | SK-MEL-5 TRPM1-promoter luciferase, 24 h; % of positive control, neutral wells = 0;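 active = mean activation of at least 80% with every replicate also reaching 80%; inconclusive = mean reaches 80% but some replicate falls short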;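 also: 0% = neutral control wells and 100% = parthenolide positive control wells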
HSF1 activator – increases HSF-1 driven luciferase reporter signal. activation, % at 9 µM. hit rate 1.7% among 300,000. NIH3T3-HGL HSF-1 luciferase reporter, MG132, 8 h; 100% = twice DMSO control signal. AID 504408;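 active = mean replicate activation of at least 50% with a set share of replicates each reaching 50%; inconclusive = only one of those two conditions met; inactive = mean below 50% and too few replicates reaching it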;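 also: 0% = median of the neutral control wells and 100% = twice that signal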
Numbers without * were called inactive; ? = inconclusive; nt = no result given.

SMILES	esBAF inh	HSF1 inh	SMARCA2 act	Wnt act	MITF act	HSF1 activator
COCC(=O)Nc1ccc2c(c1)C(=O)N(C)C[C@H](OC)[C@@H](C)CN(C(=O)Cc1ccccn1)[C@H](C)CO2	-3	nt	nt	nt	nt	nt
Cn1c2ccccc2c(=O)c2ccc(F)cc21	13	7	4	1	24	4
Nc1ccc(N=Nc2ccccc2)c2cccnc12	?	53	4	21	28	82*
COc1cccc2cc(-c3ccnc(N)n3)oc12	45*	7	4	5	47	5
CC(=O)c1cccc(NC(=S)NC(=O)c2ccccc2Cl)c1	nt	15	5	nt	-3	17
Cc1cccnc1NC(=O)Nc1ccc(F)cc1	51*	11	3	0	40	30
CC1(C)NC(=O)N(CCCCOc2ccc3ccccc3c2Cl)C1=O	53*	8	0	nt	47	39
OC[C@H]1[C@H]2c3ccccc3NC[C@H]2N1CC1CCOCC1	7	nt	nt	nt	nt	nt
O=C(NCC[C@H]1CC[C@H](NS(=O)(=O)c2cccc(Cl)c2)[C@H](CO)O1)c1cnccn1	-1	nt	nt	nt	nt	nt
CC(=O)C(Cc1ccc(Cl)nc1)Cc1ccc(Cl)nc1	nt	0	-1	-1	-4	-7
CCOC(=O)Cc1csc(NC(=O)c2c(C)noc2C)n1	nt	-3	0	-3	-20	-13
CCCOC(=O)Nc1nc2ccccc2o1	18	17	3	37*	22	49
Cc1ccc2ccc(C(Nc3ccccn3)c3ccccc3)c(O)c2n1 (stereo not given)	3	-7	-1	-3	nt	-4
O=[N+]([O-])c1ccc(NN=Cc2ccc3c(c2)OCO3)nc1	93*	nt	4	-3	78	nt
Cc1ccc(S(=O)(=O)N2CCCCC2)cc1NC(=O)c1ccc2c(c1)OCO2	nt	26	-4	nt	5	69*
CCOC(=O)c1nn(-c2ccc([N+](=O)[O-])cc2)cc1O	27	-2	7	17	42	15
COc1ccc(/C=C/C(=O)c2ccccc2)c(OC)c1	nt	31	7	61*	54	72*
COC(=O)C1CCN(C(=O)c2sc3nc(-c4ccccc4)cn3c2C)CC1	30	-72*	-1	nt	nt	-78
CCCNC(=O)[C@H]1[C@H](CO)[C@H]2Cn3c(cccc3=O)[C@@H]1N2C(=O)C1CCC1	1	nt	nt	nt	nt	nt
COc1ccc(CN(C)C[C@H]2OCCCC[C@H](C)Oc3ccc(NS(=O)(=O)c4cccs4)cc3C(=O)N([C@@H](C)CO)C[C@@H]2C)cc1	-1	nt	nt	nt	nt	nt
O=C(NCc1ccc(Cl)cc1)c1ccc(CNc2c(N3CCCC3)c(=O)c2=O)cc1	-3	-8	0	-2	-3	-5
OCC(O)/C=N/Nc1nc2ccccc2s1 (stereo not given)	nt	-6	-2	nt	-6	-9
O=C(NC1CCCCCC1)c1cc2c(=O)n3ccccc3nc2s1	45*	8	-1	11	91*	17
O=S(=O)(N[C@@H]1CC[C@H](CCn2cc(C3CC3)nn2)O[C@H]1CO)c1ccc(Cl)cc1	2	nt	nt	nt	nt	nt
C[C@H]1CN([C@@H](C)CO)C(=O)c2cccc(NS(C)(=O)=O)c2O[C@@H]1CN(C)C	0	nt	nt	nt	nt	nt
SMILES	esBAF inh	HSF1 inh	SMARCA2 act	Wnt act	MITF act	HSF1 activator
COc1ccc(C2=NN3C(C2)c2ccccc2OC3c2cccs2)cc1 (stereo not given)	nt	17	3	49*	57	63*
CO[C@@H]1CN(C)C(=O)c2ccc(NC(C)=O)cc2OC[C@@H](C)N(Cc2cc(-c3ccccc3)on2)C[C@H]1C	4	nt	nt	nt	nt	nt
Cc1ccc(NC(=O)COC(=O)c2nn(-c3ccc(Cl)cc3)cc2O)cc1	49*	nt	2	5	31	nt
O=C(/C=C1\NCC2c3ccccc3CCN2C1=O)c1ccccc1 (stereo not given)	49*	-4	2	nt	nt	5
O=c1c(-c2ccc3c(c2)OCCO3)coc2cc(O)cc(O)c12	11	26	4	nt	nt	71*
O=C(Nc1cccc(S(=O)(=O)N2CCCCC2)c1)c1ccc([N+](=O)[O-])o1	20	56	3	-11	-79	74*
CCCC(=O)Nc1ccc2c(c1)OC[C@@H](C)N(C(=O)CN1CCOCC1)C[C@@H](C)[C@H](OC)CN(C)C2=O	-5	nt	nt	nt	nt	nt
O=C(CSC1=NS(=O)(=O)c2ccccc21)Nc1ccccc1	50*	-1	0	-22	-48	-4
Cc1ccccc1NCC(=O)N/N=C/c1ccc([N+](=O)[O-])cc1	nt	10	3	nt	4	-4
NC(=O)c1ccccc1NC(=O)/C=C/c1ccccc1	nt	21	2	74*	26	29
COc1ccc(NC(=O)c2cnc(C)cn2)cc1-n1cnnn1	-9	-60*	-1	nt	-8	-69
O=C(/C=C/c1ccc2c(c1)OCO2)Nc1nc(-c2ccccc2)cs1	17	7	-5	nt	-13	13
C[C@H](CO)N1C[C@H](C)[C@@H](CN(C)C(=O)Nc2ccc3c(c2)OCO3)OCCCC[C@H](C)Oc2ccc(NC(=O)c3ccncc3)cc2C1=O	54*	nt	nt	nt	nt	nt
Cc1ccc(S(=O)(=O)C2CS(=O)(=O)CC2O)cc1 (stereo not given)	4	5	-1	nt	2	10
CCOC(=O)c1c(NC(C)=O)sc2c(O)c(CN3CCN(CC)CC3)ccc12	2	75	-1	nt	3	112*
C[C@@H]1CN([C@@H](C)CO)C(=O)Cc2cc(NC(=O)Nc3cccc4ccccc34)ccc2O[C@@H]1CN(C)S(=O)(=O)c1ccccc1	-1	nt	nt	nt	nt	nt
C[C@H](CO)N1C[C@H](C)[C@H](CN(C)CC2CCCCC2)Oc2c(NC(=O)C3CC3)cccc2C1=O	-1	nt	nt	nt	nt	nt
COc1ccc(NC(=O)NCCN2C(=O)C3C4C=CC(C4)C3C2=O)cc1 (stereo not given)	58*	16	1	24	36	23
COc1cccc(S(=O)(=O)N2C[C@@H](O)COC[C@H]3O[C@H](CC(=O)N4CCOCC4)CC[C@@H]32)c1	4	nt	nt	nt	nt	nt
C/C=C/c1ccc2c(c1)O[C@H](CN(C)C(=O)Nc1cc(F)ccc1F)[C@H](C)CN([C@@H](C)CO)S2(=O)=O	0	nt	nt	nt	nt	nt
COc1ccc(C(=O)Nc2ccc3c(c2)C(=O)N(C)C[C@H](OC)[C@@H](C)CN(C(C)=O)[C@@H](C)CO3)cc1	3	nt	nt	nt	nt	nt
